Experimental data taken from article PMC6664820, “Novel natural and synthetic inhibitors of solute carriers SGLT1 and SGLT2” (Pharmacology Research & Perspectives, 2019).
Screen size: about 1,900 compounds; about 40 (2%) showed an effect of 50% or more. This is one part of a sample in which strong results are shown more often than they occur.

What follows are compounds tested against human SGLT1 (hSGLT1) (human, UniProt P13866) (assay: primary screen, percent of control activity; higher = less effect of the substance). Settings: 50 µM.
human SGLT1 (hSGLT1), sequence (P13866 whole entry, looked up): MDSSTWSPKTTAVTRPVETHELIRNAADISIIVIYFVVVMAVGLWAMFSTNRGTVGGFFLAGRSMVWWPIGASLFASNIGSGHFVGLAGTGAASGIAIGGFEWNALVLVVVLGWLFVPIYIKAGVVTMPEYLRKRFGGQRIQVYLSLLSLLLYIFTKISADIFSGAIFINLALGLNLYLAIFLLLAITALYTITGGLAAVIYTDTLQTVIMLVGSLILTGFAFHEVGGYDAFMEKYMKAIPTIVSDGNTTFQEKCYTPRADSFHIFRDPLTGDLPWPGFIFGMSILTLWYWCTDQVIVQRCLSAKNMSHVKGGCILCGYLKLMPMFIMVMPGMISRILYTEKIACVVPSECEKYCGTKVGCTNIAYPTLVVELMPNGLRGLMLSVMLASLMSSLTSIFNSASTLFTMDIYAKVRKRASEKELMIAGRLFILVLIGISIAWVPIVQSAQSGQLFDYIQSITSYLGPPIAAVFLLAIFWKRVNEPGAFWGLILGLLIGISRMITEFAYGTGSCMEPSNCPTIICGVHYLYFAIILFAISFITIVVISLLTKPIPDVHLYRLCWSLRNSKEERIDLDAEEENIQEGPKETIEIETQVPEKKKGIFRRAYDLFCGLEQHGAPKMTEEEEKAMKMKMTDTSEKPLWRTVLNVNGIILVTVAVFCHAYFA
Parameters: single well
Method: Two days before the assay, CHO‐wild type and CHO‐hSGLT1 cells were seeded in maintenance medium at 25 000 cells/well in clear‐bottom black 96‐well cell culture plates. Before the assay, cells were washed 3 times with 150 μL/well D‐glucose free DMEM with 0.3% (w/v) BSA. Library compounds at 50 μmol/L (singlicate) prepared in D‐glucose free DMEM with 160 μmol/L 1‐NBD‐glucose and 0.3% (w/v) BSA and negative controls (triplicate) were added at 100 μL/well and placed in a humidified incubator at 37°C with 5% CO2 for 90 minutes. Next, cells were washed 3 times with DMEM with 0.3% (w/v) BSA (150 μL/well). Care was taken to remove all medium after the last wash. Finally, 1‐NBD‐glucose was extracted from the cells by adding 10 μL/well isopropanol and orbital shaking for 5 minutes at 600 rpm, followed by incubation in the dark for 30 minutes. Fluorescence was measured on a Tecan Infinite M200 Microplate Reader (Tecan, Männedorf, Switzerland) with excitation at 445 nm and emission at 525 nm. The amount of 1‐NBD‐glucose taken up by the CHO‐wild type or CHO‐hSGLT1 cells in the presence or absence of test compounds was interpolated from 1‐NBD‐glucose calibration standards. The background uptake by CHO‐wild type was subtracted from the uptake by CHO‐hSGLT1. Background corrected uptake with test compound was expressed as a percentage of corrected uptake without test compound.

| Compound | NORMALIZED SGLT1 ACTIVITY (%) |
| --- | --- |
| C=C[C@H]1CN2CC[C@H]1C[C@H]2[C@H](O)c1ccnc2ccccc12 | 77 |
| CC1(C)CC[C@@]2(C(=O)O)C(C1)C1=CCC3[C@@]4(C)CC[C@H](O)C(C)(C)C4CC[C@@]3(C)[C@]1(C)C[C@@H]2O (some centres unmarked) | -6 |
| Oc1ccc(Cl)c2cccnc12 | 208 |
| C#CCCCCCCCCCCCC(O)CC(O)COC(C)=O.C=CCCCCCCCCCCCC(O)CC(O)COC(C)=O (centres unmarked) | 197 |
| CC(C)CC(N(C)C)C1(c2ccc(Cl)cc2)CCC1.Cl (centres unmarked) | 28 |
| Oc1c(Cl)c(Cl)c(Cl)c(Cl)c1Cl | 622 |
| CC1(C)C2CC(=O)O[C@@]3(C)C4=CC(=O)O[C@@H](c5ccoc5)[C@]4(C)CCC3[C@@]2(C)C=C[C@H]1O (some centres unmarked) | 132 |
| Cc1nc2ccccn2c(=O)c1CCN1CCC(C(=O)c2ccc(F)cc2)CC1 | 129 |
| O=C(O)Cc1nn(Cc2ccc(Br)cc2F)c(=O)c2ccccc12 | 180 |
| CC(=O)[C@H]1CCC2C3CCC4=CC(=O)CC[C@]4(C)C3CC[C@@]21C (some centres unmarked) | 38 |
| O=C([O-])CF.[Na+] | 96 |
| CC(CN1c2ccccc2Sc2ccccc21)N(C)C.Cl (centres unmarked) | 87 |
| CC(=O)O[C@@H]1CC[C@@]2(C)C(CC[C@]3(C)C2CC=C2C4CC(C)(C)CC[C@]4(C(=O)O)CC[C@]23C)C1(C)C (some centres unmarked) | 141 |
| CC(=O)O[C@@H]1CC2C(C)(C)CCC(=O)[C@]2(C)C2CC[C@@]3(C)[C@H](c4ccoc4)OC(=O)C4OC43[C@@]21C (some centres unmarked) | 126 |
| Oc1c(Br)cc(Br)c2cccnc12 | 50 |
| O=C1CN(/N=C/c2ccc(-c3ccc([N+](=O)[O-])cc3)o2)C(=O)[N-]1.[Na+] | 103 |
| O=c1c(O)cccc2cc(O)c(O)c(O)c12 | 137 |
| C[C@H]1O[C@@H](O[C@H]2[C@@H](O)C[C@H](O[C@H]3[C@@H](O)C[C@H](O[C@H]4CC[C@@]5(C)[C@H](CC[C@@H]6[C@@H]5CC[C@]5(C)[C@@H](C7=CC(=O)OC7)CC[C@]65O)C4)O[C@@H]3C)O[C@@H]2C)C[C@H](O)[C@@H]1O | 111 |
| C[C@@H]1C(=O)O[C@H]2[C@H]1CC[C@@]1(C)C=CC(=O)[C@@]3(C)O[C@@]213 | 96 |
| CCCCCCCCCCCCC[N+](C)(C)Cc1ccccc1.[Cl-] | 40 |
| CCCCCCCCCc1ccc(O)cc1 | 107 |
| COC(=O)[C@]1(C)CCC[C@]2(C)c3ccc(C(C)C)cc3C(=O)CC12 (some centres unmarked) | 89 |
| Oc1c(I)cc(I)c2cccnc12 | 97 |
| CCCCCCCCCCCCCCCCOP(=O)([O-])OCC[N+](C)(C)C | 79 |
| CCN1CCCC(OC(=O)C(c2ccccc2)c2ccccc2)C1.Cl (centres unmarked) | 90 |

| Compound | NORMALIZED SGLT1 ACTIVITY (%) |
| --- | --- |
| Cl.Cl.NNCc1cccc(O)c1 | 149 |
| Cl.Cl.NCCc1c[nH]cn1 | 140 |
| ClC1=C(Cl)C2(Cl)C3C4CC(C5OC45)C3C1(Cl)C2(Cl)Cl (centres unmarked) | 136 |
| Cc1ccc(N(CC2=NCCN2)c2cccc(O)c2)cc1.Cl | 62 |
| COc1ccc2c(c1)OC/C(=C\c1ccc(OC)c(O)c1)C2=O | 140 |
| COc1cc(OC)c(OC)cc1C=O | 189 |
| CCOP(=S)(OCC)Oc1nc(Cl)c(Cl)cc1Cl | 35 |
| CN(Cc1cc(Br)cc(Br)c1N)C1CCCCC1.Cl | 44 |
| CC1=C(/C=C/C(C)=C/C=C/C(C)=C/C=C/C=C(C)/C=C/C=C(C)/C=C/C(=O)[C@]2(C)C[C@@H](O)CC2(C)C)C(C)(C)C[C@H](O)C1 | 103 |
| CC(C)CCCC(C)C1CCC2C3CC(=O)[C@H]4C[C@@H](O)CC[C@]4(C)C3CC[C@]12C (some centres unmarked) | 107 |
| N#Cc1ccc2c(c1)N(CCCN1CCC(O)CC1)c1ccccc1S2 | 75 |
| Cl.Clc1ccc(C(OCCN2CCCCC2)c2ccccc2)cc1 (centres unmarked) | 37 |
| CC(C)=CCCC1(C)C=Cc2c(O)c3c(c(CC=C(C)C)c2O1)OC12C(=CCCC1C(C)(C)O[C@@]2(C/C=C(\C)C(=O)O)C(=O)O)C3=O (some centres unmarked) | 39 |
| COC(=O)CC1C(C)(C)C(OC(C)=O)[C@@H]2[C@@H](OC(C)=O)[C@]34O[C@@]2(O)[C@]1(C)C3CC[C@]1(C)C4=CC(=O)O[C@H]1c1ccoc1 (some centres unmarked) | 94 |
| CC(C)=CCCC1(C)C=Cc2c(O)c3c(c(CC=C(C)C)c2O1)OC12C(=CC4CC1C(C)(C)OC2(C/C=C(/C)C(=O)O)C4=O)C3=O (centres unmarked) | 163 |
| CC(=O)OCC(=O)[C@H]1CC[C@H]2[C@@H]3CCC4=CC(=O)CC[C@]4(C)[C@H]3CC[C@]12C | 114 |
| COc1ccc(C(=O)c2ccccc2O)c(O)c1 | 111 |
| NC(Cc1c[nH]cn1)C(=O)Nc1ccc2ccccc2c1 (centres unmarked) | 153 |
| COc1cc(O)c(C(=O)c2ccccc2)cc1O | 235 |
| CC(=O)Oc1ccc(/C=C/c2cc(OC(C)=O)cc(OC(C)=O)c2)cc1 | 222 |
| CC1(C)S[C@@H]2[C@H](NC(=O)Cc3ccccc3)C(=O)N2[C@H]1C(=O)[O-].[K+] | 115 |
| Cc1ccc(O)c(C(CCN(C(C)C)C(C)C)c2ccccc2)c1.O=C(O)C(O)C(O)C(=O)O (centres unmarked) | 78 |
| COC(=O)[C@H]1[C@H]2C[C@H]3c4[nH]c5cc(OC)ccc5c4CCN3C[C@H]2C[C@@H](OC(=O)c2cc(OC)c(OC)c(OC)c2)[C@@H]1OC | 345 |
| CCCCCCc1ccc(O)cc1O.Nc1c2ccccc2nc2ccccc12 | 383 |
| COc1cc2c(cc1O)C(Cc1ccc(O)cc1)N(C)CC2 (centres unmarked) | 89 |
